This is a sample that favours compounds with a hit; in the whole collection about 2.6% have one here.
PHOSPHO1 inh – PHOSPHO1 (human) inhibition; Q8TCT1; recombinant PHOSPHO1, absorbance phosphatase assay; inhibition, % at 13.3 µM; actives 1.1% (n = 290,000); in the data active means inhibition above about 60%
Target sequence (Q8TCT1 whole entry, looked up): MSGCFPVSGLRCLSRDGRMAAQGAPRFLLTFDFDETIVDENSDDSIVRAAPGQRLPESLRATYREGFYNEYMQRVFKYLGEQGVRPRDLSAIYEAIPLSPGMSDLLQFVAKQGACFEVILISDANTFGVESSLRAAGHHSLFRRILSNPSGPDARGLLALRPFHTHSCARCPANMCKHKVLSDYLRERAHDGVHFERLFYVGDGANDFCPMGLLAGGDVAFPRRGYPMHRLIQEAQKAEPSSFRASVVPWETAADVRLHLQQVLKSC
APOBEC3G inh – blocks human APOBEC3G single-stranded DNA deamination; Q9HC16; recombinant A3G, ssDNA deamination FAM/TAMRA fluorescence; inhibition, % at 20 µM; actives 0.28% (n = 330,000); AID 493012;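 active means inhibition of at least 40% at 20 µM, with no more than 30% in the related APOBEC3A deaminase screen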;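 further: plate controls were DMSO wells with A3G for no effect and wells lacking A3G enzyme for full effect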
A3A deaminase – human APOBEC3A DNA deaminase inhibition; recombinant A3A, FAM/TAMRA ssDNA deamination fluorescence; inhibition, % at 20 µM; actives 0.41% (n = 330,000); AID 493011;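 active means at least 40% inhibition at 20 µM here, with at most 30% in a related deaminase screen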;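 further: plate controls were A3A with DMSO for no effect and wells lacking A3A enzyme for full effect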
PABP FP inh – blocks human PABP binding to poly(A) RNA; fluorescence polarization; calls only at 35 µM; actives 1% (n = 290,000);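 further: calls also rest on retests at 20 µM and on dose response follow-up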
eIF4H inh – inhibitors of RNA binding by human eIF4H | eIF4H fluorescence polarization binding assay | inhibition, % at 35 µM | actives 0.94% (n = 290,000);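 further: calls also rest on retests at 20 µM and on dose response follow-up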
PABP1 MLLE inh – inhibitors of microRNA-mediated deadenylation, human PABP1 MLLE binding | inhibition, % at 20 µM | AID 588489 | P11940 | GST-MLLE / FITC-PAM2 fluorescence polarization | actives 0.36% (n = 360,000); in the data active means inhibition above about 35%, passing the limit was not always enough;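 further: plate controls were DMSO wells with GST-MLLE for no effect and wells lacking GST-MLLE protein for full effect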
An asterisk follows results filed as active; i = inactive; ? = inconclusive; . = no result shown; + = active, no number. Unless noted, how the calls were made is not given here.

SMILES | PHOSPHO1 inh | APOBEC3G inh | A3A deaminase | PABP FP inh | eIF4H inh | PABP1 MLLE inh
CCc1nnc(NC(=O)CSc2nnc(Cc3ccccc3)o2)s1 | -64.4 | -2.9 | -3.0 | i | -5.1 | -7.1
CC(C)CC(NC(=O)C(NC(=O)C1OC2OC(C)(C)OC2C2OC(C)(C)OC12)C(C)C)C(=O)O (stereo unspecified) | 35.4 | -8.5 | -4.8 | i | -6.6 | -6.8
CC1(C)Cc2c(C#N)c(N)sc(=S)c2CS1 | 101.1* | 18.7 | -2.5 | ? | ? | 31.1
Cc1sc2ncnc(NC(C)C(=O)O)c2c1C (stereo unspecified) | 39.5 | -2.9 | 1.9 | i | -3.7 | -15.5
Cc1ccc(-n2c(C3CC3c3ccc(Cl)cc3)n[nH]c2=S)cc1 (stereo unspecified) | 97.4* | -0.7 | 0.9 | i | -4.5 | -11.0
CCCCn1c(N)c(C(=S)NC(=O)CC(C)C)c(=O)n(C)c1=O | -32.0 | . | . | i | 6.2 | 41.0*
CCC(C)(C)n1nnnc1C(c1cc2ccc(OC)cc2[nH]c1=O)N1CCc2ccccc2C1 (stereo unspecified) | 14.4 | -1.4 | 0.0 | i | -0.2 | 71.5*
COc1ccc(NS(=O)(=O)c2cccc(C(=O)NNC(=O)CNC(=O)c3ccco3)c2)cc1 | 24.0 | 13.5 | 0.1 | i | 0.3 | 11.2
CCOc1cc(N2CCOCC2)c(OCC)cc1NC(=O)c1cc(S(=O)(=O)N2CCOCC2)ccc1Cl | . | -5.7 | 2.3 | . | . | -13.6
O=C(NC1CCCCC1c1ccccc1)c1ccccc1 (stereo unspecified) | . | . | . | . | . | 8.0
O=C(NC(=S)Nc1ccc(S(=O)(=O)N2CCCCC2)cc1)c1cccs1 | 13.4 | -5.3 | -1.9 | i | 2.0 | 44.1*
CSc1ccc(S(=O)(=O)N2CCC(C(=O)NC3CC3)CC2)cc1 | 44.9 | -8.7 | -3.0 | i | 2.3 | -6.3
CCCCn1c(N)c(N(CC)C(=O)c2ccc(C)cc2)c(=O)[nH]c1=O | 22.4 | 0.6 | -1.7 | i | 12.2 | -11.9
CC1=C(C(=O)OCCOC(C)C)C(c2cc3c(cc2Br)OCO3)C2=C(CCCC2=O)N1 (stereo unspecified) | 0.1 | -5.0 | -2.3 | i | 10.2 | 67.4*
O=C(O)c1cc(-c2ccco2)nn1-c1cccc(Cl)c1 | -47.6 | 92.4 | 98.0 | + | 83.1 | -21.7
Cc1[nH]c2ccccc2c1N=Nc1ccccc1C(=O)O | -1.5 | 0.9 | 11.8 | + | 98.7 | -16.2
Cc1ccc(N2C(=O)CC(Sc3cccs3)C2=O)cc1 (stereo unspecified) | 15.9 | -4.2 | -2.0 | i | -13.9 | 32.8
Cc1cc(C)nc(S/C=C/C(=O)c2ccccc2F)n1 | 3.1 | -10.4 | -3.6 | i | 2.0 | 42.0*
COc1ccc2c(c1)/C(=C\c1cccc(/C=C3/C(=O)Nc4ccc(OC)cc43)n1)C(=O)N2 | . | . | . | . | . | 13.3
NCC(O)CN(c1ccccc1)c1ccccc1 (stereo unspecified) | 53.2 | -4.5 | -4.1 | i | 5.3 | -1.3
O=C(Cc1csc(N2CCOCC2)n1)N/N=C/c1ccc(O)c(O)c1O | 9.5 | . | . | + | 71.8 | 30.7
COCCN(C(=O)COC(=O)c1c(NC(C)=O)sc(C)c1C)c1c(N)n(Cc2ccccc2)c(=O)[nH]c1=O | . | -6.9 | -0.6 | . | . | -0.8
COC(=O)c1cccc2c(C(=O)O)cc(-c3ccccc3)nc12 | . | . | . | . | . | -0.2
O=C(O)CNc1ccccc1C(=O)O | 36.2 | 0.1 | 27.3 | i | 74.0* | 2.7
CCOC(=O)C1=C(C)N=c2s/c(=C/c3ccc(OCC(=O)O)cc3)c(=O)n2C1c1ccc(OC)cc1OC (stereo unspecified) | 8.5 | -4.0 | -2.0 | i | 1.1 | -29.7
SMILES | PHOSPHO1 inh | APOBEC3G inh | A3A deaminase | PABP FP inh | eIF4H inh | PABP1 MLLE inh
COc1ccc(C(=O)CSc2nnc(-c3cccnc3)n2Cc2ccco2)cc1 | 92.4* | -8.2 | -5.0 | i | -26.5 | -4.0
COc1cc(CCC(=O)Nc2ccc(Br)c(C(F)(F)F)c2)cc(OC)c1OC | 5.7 | -6.6 | 0.0 | + | + | 0.9
Cc1cc(C(=O)NCC(=O)O)c(C)o1 | 19.2 | -7.6 | -8.6 | i | 8.4 | -8.9
O=c1[nH]c2cc3c(cc2cc1CN(Cc1cccnc1)Cc1nnnn1Cc1ccco1)OCCO3 | 49.4 | 55.6 | 60.5 | + | 70.9* | -13.8
Cn1cccc1C(=O)OCc1ccc(C(C)(C)C)cc1 | 5.8 | -7.5 | -2.9 | i | 2.3 | -0.7
COc1ccccc1C1=Nn2c(COc3ccccc3)nnc2SC1 | -14.2 | 51.4* | -3.0 | i | -6.1 | .
O=C(CN1CC(=O)Nc2ccccc21)Nc1ccc(F)c(F)c1 | -0.9 | -3.2 | 2.3 | i | -0.8 | -23.1
CCOC(=O)c1ccc2c(c1)nc(SCC(=O)c1cc3ccccc3o1)n2CC | 89.9* | -6.7 | 0.3 | i | 3.3 | -125.4
COCCn1cnc2c(c1=O)c1nc3ccccc3nc1n2/N=C/c1ccco1 | 7.8 | -4.2 | 1.9 | i | 10.1 | -7.4
S=c1[nH]nc(CSCc2ccccc2Cl)n1-c1ccccc1 | 104.8* | -0.2 | -1.1 | i | -6.8 | -2.8
Cc1ncc(C[n+]2csc(CCOC(=O)C34CC5CC(CC(C5)C3)C4)c2C)c(N)n1 | -19.3 | -8.2 | -2.1 | i | 18.7 | 27.1
CCCSc1ncnc2sc(C)c(C)c12 | 19.3 | -9.9 | 1.1 | i | -8.6 | 11.5
CC(C)N(Cc1cnn(C)c1)C(=O)C1CCC(=O)N(CCc2cccc(F)c2)C1 (stereo unspecified) | 61.0* | -1.8 | -4.1 | i | -0.1 | -4.4
COc1ccc(CCNC(=O)CSc2nc3scc(-c4ccccc4)c3c(=O)[nH]2)cc1 | . | -5.4 | -3.0 | . | . | 9.5
CCCCCCn1c(-c2cccs2)n[nH]c1=S | 28.3 | 26.7 | -5.6 | + | + | 13.5
Cc1cccc(N(CC(=O)NCc2ccco2)S(=O)(=O)c2ccccc2)c1 | . | . | . | . | . | -7.4
CC1(C)OC(=O)C(=CNn2cnc3ccccc3c2=O)C(=O)O1 | 63.0* | 3.9 | 1.5 | i | 0.8 | 3.8
CCOc1ccc(Nc2nc(Cc3nnc(SCC(=O)O)o3)cs2)cc1 | 42.8 | -2.9 | 4.5 | i | 47.6* | -54.0
COc1cc(NC(=O)Cn2nc(-c3ccc(F)cc3)ccc2=O)ccc1-n1cnnn1 | -5.9 | -8.4 | -1.1 | i | 101.7* | 0.2
Cc1ccc(-n2c(C)cc(C(=O)CSc3nncs3)c2C)cc1 | 89.4* | 1.4 | -3.9 | i | -0.7 | 3.3
Cc1cccc(C)c1NC(=O)CNC(=O)C1CC(=O)N(Cc2ccccc2)C1 (stereo unspecified) | . | -4.6 | 1.1 | . | . | 5.6
CCc1ccc(-c2cc(C)no2)cc1S(=O)(=O)N1CCN(c2cc(C)ccc2C)CC1 | 34.4 | -3.9 | -1.7 | i | -1.3 | 12.2
CC(=O)c1ccc(NC(=O)CSc2nnc(-c3ccco3)c(-c3ccco3)n2)cc1 | 17.9 | 67.6 | 83.8 | i | 99.9 | 31.5

Source: PubChem BioAssay
